# Sampled rows, rich in hits. Any-hit rate of the full collection: about 2.2%.
# ADAM10 inh: ADAM10 inhibition, QFRET primary screen. recombinant ADAM10, EDANS/DABCYL FRET peptide cleavage, 3 h. inhibition, % at 7 µM. actives 0.62% (n = 370,000);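 active means inhibition above a per-campaign cutoff equal to the mean of compounds falling between control-based bounds plus 3 SD, cut at about 20% in these data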;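 further: 0% = DMSO wells while the 100% control is not disclosed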
# NPR1 activator: GC-A (human) enzyme activation; P16066; HEK293 GC-A cells, cGMP TR-FRET, EC30 ANP; 0% at EC30 ANP, 100% saturating ANP; activation, % at 10 µM; actives 0.14% (n = 370,000); AID 1671463; in the data active means activation above about 40%
# GC-B act: GC-B (human) receptor activation | P20594 | HEK293-GC-B cells, CNP EC30, cGMP TR-FRET; 0% at EC30 CNP, 100% saturating CNP | activation, % at 10 µM | actives 0.11% (n = 370,000);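 active means activation at 10 µM reaching about 35% in either raw or pattern-adjusted values, limit read from the data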
# ADAM17 inh: inhibits human ADAM17 | recombinant ADAM17, EDANS/DABCYL FRET peptide cleavage | inhibition, % at 6.95 µM | actives 0.83% (n = 370,000);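 active means inhibition above the mean of compounds lying between control limits plus 3 SD, set per campaign, cut at about 8.5% in these data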;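 further: 0% = DMSO-only wells as the low control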
# proKLK7 act: activators of human kallikrein-7 zymogen | activation, % at 7 µM | purified proKLK7, EDANS-DABCYL substrate fluorescence; 100% is mature enzyme control, 0% vehicle | actives 0.9% (n = 370,000);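 active means activation above the mean of all tested compounds plus 3 SD, computed per campaign excluding outliers beyond control limits, cut at about 13% in these data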
# Target sequence (P49862 whole entry, looked up): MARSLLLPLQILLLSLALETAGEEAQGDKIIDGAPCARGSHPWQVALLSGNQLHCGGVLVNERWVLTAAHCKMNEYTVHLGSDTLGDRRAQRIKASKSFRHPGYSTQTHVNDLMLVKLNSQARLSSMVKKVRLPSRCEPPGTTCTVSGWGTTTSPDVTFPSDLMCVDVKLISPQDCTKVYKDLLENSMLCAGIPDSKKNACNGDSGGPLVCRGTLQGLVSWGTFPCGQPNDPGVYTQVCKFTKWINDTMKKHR
# KLK7 act conf: confirmation of human kallikrein-7 zymogen activators; shares compounds with proKLK7 act; purified proKLK7, EDANS-DABCYL substrate fluorescence; scaled: vehicle 0, mature enzyme 100; activation, % at 7 µM; actives 68% (n = 3,200);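 active means activation, as change over the incubation, above the mean of all tested compounds plus 3 SD, cut at about 13% in these data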
# EDANS-DABCYL int: fluorescence interference counter-screen for KLK7 activators; activation, % at 7 µM; EDANS-DABCYL substrate fluorescence interference, no enzyme, 4 h; solvent 0%, active enzyme control 100%; actives 80% (n = 3,200); shares compounds with proKLK7 act;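 active means activation above the all-compound mean plus 3 SD, ignoring values outside control-based bounds, cut at about 4.8% in these data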;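 further: value is the 4 h activation minus the activation read at time zero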
# EDANS interf: counter-screen for kallikrein-7 activators: EDANS-DABCYL interference, dose response; shares compounds with proKLK7 act; EDANS-DABCYL peptide fluorescence interference, no enzyme; EC50, µM; actives 20% (n = 250); AID 720493;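 active means compounds that raise the fluorescence signal in this interference counterscreen, with EC50 at or below 10 µM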;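 further: intact quenched peptide substrate alone read at 355 nm excitation and 520 nm emission; signal is fluorescence gain from T0 to T4 after four hours at room temperature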
# The depositor's hits bear a star; i = inactive; x = no result given.
SMILES,ADAM10 inh,NPR1 activator,GC-B act,ADAM17 inh,proKLK7 act,KLK7 act conf,EDANS-DABCYL int,others
O=c1c2ccccc2n(CC(O)CN2CCCCC2)c2ccccc12 (configuration not stated),i,0,-7,-312,34*,29*,29*,
COc1ccc(C(=O)N2CCN(Cc3ccccc3)CC2)cc1[N+](=O)[O-],6,2,1,0,0,x,x,
CN(C(=O)c1cnccn1)c1nnc(-c2cnccn2)s1,-21,3,1,-13,20*,38*,42*,
COC(=O)c1c(N)n(-c2ccc(NC(C)=O)cc2)c2nc3ccccc3nc12,i,-1,1,i,24*,76*,73*,
CCCOc1ccc(/C=C2/C(=O)ON=C2C)cc1OCC,-7,35,19,-3,-1,x,x,
O=S1(=O)CC2c3ccccc3CN2CN1Cc1ccc(F)cc1 (configuration not stated),-1,-1,4,0,-1,x,x,
CCCN1CCN(C(=S)Nc2ccc3nc(N4CCN(CC)CC4)cc(C)c3c2)CC1,-428,-2,2,-143,20*,4,6.5*,
Cc1nnc(C)n1N=Cc1ccc(Cl)c([N+](=O)[O-])c1,-4,-1,0,-2,-1,x,x,
Cc1ccc(O)c(C(C)c2c[nH]c3ccccc23)c1 (configuration not stated),5,0,-8,2,0,x,x,
CCCC1CCC2(CCCN2CCOC(=S)NCc2cccc(C)c2)CC1 (configuration not stated),-1,-15,-4,-4,x,x,x,
CC1=C(C#N)C(c2cccnc2)C2=C(CC(c3ccc(Cl)cc3)CC2=O)N1 (configuration not stated),i,-5,-8,-496,13*,2,9.2*,
COC(=O)C(Cc1c[nH]c2ccccc12)NC(C)=O (configuration not stated),0,1,1,-2,0,x,x,
N=c1c(C(=O)NCC2CCCO2)cc2c(=O)n3ccccc3nc2n1C1CCCCC1 (configuration not stated),i,14,-4,i,35*,6,3,
COCCNC(=O)/C(C#N)=C/c1cn(CC(=O)NCc2ccco2)c2ccccc12,-7,-11,-4,-6,75*,8,5.8*,
COc1ccc(OC)c(/C=N/NC(=O)c2cc[n+](CC(=O)c3ccccc3)cc2)c1,-5,3,0,-3,31*,63*,65*,
CCCc1cc(=O)oc2cc(OCC(=O)N(C)C)c(Cl)cc12,-5,0,-2,-2,0,x,x,
Nc1ccccc1/C=C/c1ccccc1N,i,1,3,i,85*,61*,66*,
O=C(NCC1COc2ccccc2O1)c1ccc(NC(=O)c2cccc(F)c2F)cc1 (configuration not stated),-8,-3,2,-1,0,x,x,
C=CCNC(=O)CN1c2cccc3cccc(c23)S1(=O)=O,-160,1,-5,-70,13*,4,7.1*,
O=C(Nc1ccccc1)OCCN1CCCC12CCC(c1ccccc1)CC2 (configuration not stated),-10,-4,-4,-9,x,x,x,
CC(C)N1Cc2nnn(Cc3ccc(F)cc3)c2-c2cc(F)ccc2S1(=O)=O,-2,-2,4,-3,0,x,x,
Fc1ccc(-c2ccnc3nc(-n4cccc4)nn23)cc1,-19,2,2,-9,0,x,x,
CC1C2CC(CC1(C)C)N(C(=O)Nc1ccc3nccnc3c1)C2 (configuration not stated),i,7,-5,-185,18*,-1,-1,

# Screening results from PubChem.
